Compound activity as filed in PubChem.
Most compounds without a hit are left out; they make up all but 4% or so of the library.
Peg3 promoter = reduces Peg3 promoter-driven luciferase expression in HeLa | HeLa PEG-Prom luciferase reporter, luminescence, overnight | inhibition, % at 20 µM | 360,000 compounds, 1.7% hits;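 active = inhibition of at least 50% at 20 µM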
CF NFkB block = blocks PAF-induced NF-kB reporter in cystic fibrosis cells; KKLEB NF-kB-GFP reporter, GFP fluorescence overnight; inhibition, % at 5 µM; 360,000 compounds, 0.86% hits; AID 588850;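 active = at least 50% inhibition at 5 µM, scaled per plate between neutral and stimulator controls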;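 also: PAF is a Pseudomonas aeruginosa culture filtrate used as stimulus; plate controls were PAF-stimulated DMSO wells for no effect and unstimulated DMSO wells for full effect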
HIF-2a inh = blocks HIF-2a reporter activity | 786-0 RCC cells HIF-2a reporter, luciferase luminescence, overnight | inhibition, % at 18.8 µM | 360,000 compounds, 0.72% hits | AID 624352;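 active = inhibition of the luminescence signal of 40% or more relative to plate controls, in a single-dose primary screen at 18.75 µM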
TROY NFkB inh = blocks TROY-dependent signaling in reporter cells; Q293 LMP1-TROYcd NF-kB luciferase reporter, 4 h; inhibition, % at 10 µM; 360,000 compounds, 0.98% hits; AID 1347056;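 active = compounds whose plate-normalised and pattern-corrected inhibition of the luciferase reporter signal at the single screening dose is 50% or more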
KKLEB tox = CF airway cell cytotoxicity counter-screen; 360,000 compounds, 0.36% hits; activity change (cytotoxicity), % at 5 µM; KKLEB CF airway cells viability, ATPlite luminescence, overnight; active compounds read low; cells stimulated with P. aeruginosa culture filtrate; AID 602141;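 active = corrected activity change at or below -50% at 5 µM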
TWEAK Fn14 block = blocks TWEAK-Fn14 interaction in a reporter cell assay | 360,000 compounds, 2% hits | AID 1159606 | inhibition, % at 10 µM | TWEAK-stimulated Fn14 reporter cells, luciferase luminescence, 8 h; in the data active = inhibition above about 50%
Starred values were filed as active, the others as inactive; . = not tested or not shown.

SMILES | Peg3 promoter | CF NFkB block | HIF-2a inh | TROY NFkB inh | KKLEB tox | TWEAK Fn14 block
NC(CCc1ccccc1)c1csc(NC(=O)NCC2CCCCC2)n1 (configuration not stated) | 98* | 8 | -55 | -31 | -11 | -18
C[C@@H]1C2CC(C/C2=N\NC(=O)c2ccncc2)C1(C)C (some centres not stated) | 12 | -9 | 13 | -14 | 5 | 2
COc1ccc(C(C(=O)NCC2CCCO2)N(Cc2ccco2)C(=O)c2snc(C(N)=O)c2N)cc1OC (configuration not stated) | -1 | 24 | 14 | -13 | -12 | 52*
CCc1cccc(NC(=O)C2CCCN2S(=O)(=O)c2ccc3c(c2)CC(C)N3C(C)=O)c1 (configuration not stated) | 6 | 3 | 9 | 15 | -2 | 16
CN(C)c1ccc(-c2nc3cc(N)ccc3o2)cc1 | -27 | -10 | -54 | -29 | -60* | 74*
Oc1c(N=Nc2nn[nH]n2)ccc2ccccc12 | -28 | 14 | -45 | 24 | -8 | 52*
O=C1C(N2CCOCC2)=C(n2nnc3ccccc32)C(=O)c2ccccc21 | 98* | 86* | 27 | 14 | -22 | 45
CNc1nc(NCc2cccc(OC)c2)c2sccc2n1 | 3 | 22 | 7 | 4 | -16 | -21
CN(C)c1cc2c(cc1NC(=O)c1ccccc1Cl)n(C)c(=O)n2C | 8 | 11 | 1 | 3 | -4 | -14
Cc1cc(Br)cc2c1N(C)C(=O)C2(c1ccc(O)cc1)c1ccc(O)cc1 | 23 | 10 | 5 | 24 | -15 | 0
CCCCCCCCN1C(=O)[C@H](CC(=O)NCC2CCCCC2)C[C@@]2(C(=O)OCC)CCCC=C12 | . | . | -7 | 51* | . | -2
Cc1ccc(NC(=S)NNc2ncc(C(F)(F)F)cc2Cl)c(C)c1 | 23 | 17 | 27 | 21 | -1 | 9
COc1ccc(C(CC(=O)c2ccc(C)cc2)Sc2ccccc2N)cc1 (configuration not stated) | -189 | 3 | -150 | 11 | -16 | 70*
CCc1c(C)nc2[nH]ncn2c1=O | 1 | 7 | 15 | 0 | -3 | -4
CC(C)(C)n1ncc2c(=O)n(CC(=O)OCc3ccccc3)cnc21 | 49 | -2 | -24 | 87* | -18 | 99*
CC(C)(C)n1ncc2c(=O)n(Cc3cccc(Cn4cnc5c(cnn5C(C)(C)C)c4=O)c3F)cnc21 | 15 | 16 | 20 | 48 | 2 | 82*
Cc1ccc(C)c(Cn2nc(-c3ccccc3)ccc2=O)c1 | 49 | -6 | 18 | 56* | -2 | -18
N#Cc1c(Sc2ncc(C(F)(F)F)cc2Cl)nsc1C/C=N\OCc1ccccc1Br | 5 | -20 | 5 | . | 15 | 67*
CC1CCN(c2ccccc2NC(=O)c2ccc(N3CCOCC3)c([N+](=O)[O-])c2)CC1 | 3 | 43 | 8 | -10 | -54* | -21
O=C(Nc1ccc(N2CCCCC2)cc1)c1ccc([N+](=O)[O-])o1 | 106* | 96* | 34 | 24 | -37 | 45
Cc1cc(C)c(O)c(-c2cc(C(=O)Nc3ccc(S(=O)(=O)N4CCOCC4)cc3)[nH]n2)c1 | 59* | 7 | -5 | 70* | 3 | 63*
Cn1cnnc1Sc1ccc(C(=O)OCC(=O)Nc2ccccc2)cc1[N+](=O)[O-] | -13 | -1 | 6 | 8 | -3 | 18
COC(=O)[C@@]1(Cc2ccc(F)cc2)[C@H]2c3cc(C(=O)N(C)C)n(CCF)c3C[C@H]2CN1C(=O)c1ccccc1 | . | . | 19 | 2 | . | 6
O=C(NCC(c1cccnc1)N1CCN(c2ccccc2F)CC1)C1CCCCC1 (configuration not stated) | 5 | -3 | 17 | . | 7 | 85*
CCCC(C(=O)NCc1ccco1)N(CC1CCCO1)C(=O)CNS(=O)(=O)c1ccc(F)cc1 (configuration not stated) | 21 | 10 | 14 | -19 | 1 | -4
SMILES | Peg3 promoter | CF NFkB block | HIF-2a inh | TROY NFkB inh | KKLEB tox | TWEAK Fn14 block
COc1ccccc1N1CCN(C(=S)Nc2cccc(C)c2)CC1 | -5 | 12 | 11 | 61* | 6 | 63*
COc1ccc(-c2nnc(SCc3nc4ccccc4c(=O)[nH]3)o2)cc1 | -20 | 7 | -52 | 56* | -9 | 51*
COc1ccc(-c2nnc3ccc(SCC(=O)Nc4nc5ccc(C)cc5s4)nn23)cc1OC | -1 | 0 | 8 | 87* | -2 | 98*
CCCNC(=O)C1(C)CCCN(Cc2ccc(-c3ccccc3)o2)C1 (configuration not stated) | 8 | 38 | 1 | 2 | 4 | 70*
CC(C)(C)c1ccc(C(=O)N2CCC2(C)C(=O)NCc2ccc3c(c2)OCO3)cc1 (configuration not stated) | -2 | 13 | 6 | 8 | -5 | 15
CCn1c(SCC(=O)NC2CC2)nnc1-c1ccc(C)cc1 | -2 | 23 | 0 | -7 | 3 | -14
Cc1ccccc1C(=O)NC(=S)Nc1ccccc1N1CCCC1 | -15 | -35 | -29 | 0 | -13 | 12
COc1ccccc1CN1CC(C(=O)NCCC2=CCCCC2)CCC1=O (configuration not stated) | -23 | -1 | -53 | -24 | 5 | -5
O=c1[nH]c(C2CCN(S(=O)(=O)c3ccccc3F)CC2)nc2c1nnn2Cc1ccc2c(c1)OCCO2 | 60* | 3 | 23 | -19 | 9 | -14
O=C1NC(=O)C(Cc2ccccc2)(c2cccnc2)N1 (configuration not stated) | 1 | -13 | 20 | -18 | -4 | 19
CC1(C(=O)NS(=O)(=O)c2ccc(F)cc2F)CCN1C(=O)c1cccc(F)c1 (configuration not stated) | -9 | -16 | 8 | -12 | -2 | -6
Cc1ccc(-c2nc3cc(N)ccc3o2)cc1Br | -303 | -4 | -126 | 0 | 4 | 25
CCc1nc2c(OCc3cc(Cl)cc(Cl)c3)cccn2c1N(C)C(=O)c1ccccc1F | 32 | 8 | -8 | -1 | -10 | 5
C=CCn1c(SCC(=O)c2[nH]c(C)c(C(=O)OCC)c2C)nc2scc(-c3ccccc3)c2c1=O | -3 | 16 | 13 | 11 | -9 | -36
Cc1cc(NC(=O)C2CC(=O)N(c3ccccc3C)C2)no1 (configuration not stated) | 6 | -6 | 7 | -7 | -1 | 83*
Cc1ccc(C)c(N2CCN(C(=O)C3CCCN(c4ncnc5c4nc4n5CCCCC4)C3)CC2)c1 (configuration not stated) | 34 | 10 | 21 | 43 | 1 | 28
CCCCN(CC)CCNC(=O)c1cc2c(=O)n(CC)c3ccccc3c2s1 | 34 | -17 | 7 | 8 | 2 | -19
CN(C(=O)CN1C(=O)S/C(=C\c2ccccc2Cl)C1=O)C1CCS(=O)(=O)C1 (configuration not stated) | 35 | -33 | 9 | -11 | 3 | 58*
